MEKK3 PB1 HTS: modulators of MEKK3-MEK5 PB1 binding, primary screen, biochemical, wildtype MEKK3, multiplex bead flow cytometry, Alexa488-MEK5. bead-based flow cytometry, Alexa488-MEK5 binding to MEKK3; actives lie on both sides; 0 = blocked by unlabeled MEK5, 100 = vehicle. binding response (% of control), % at 10 µM. AID 1529, 2009. hit rate 1.4% among 290,000;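 active = binding response more than 3 SD above or below the average of its plate-row segment, actives on both sides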;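 note: Alexa488 bead fluorescence after subtracting the streptavidin-only scavenger bead signal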
Target sequence (Q99759 whole entry, looked up): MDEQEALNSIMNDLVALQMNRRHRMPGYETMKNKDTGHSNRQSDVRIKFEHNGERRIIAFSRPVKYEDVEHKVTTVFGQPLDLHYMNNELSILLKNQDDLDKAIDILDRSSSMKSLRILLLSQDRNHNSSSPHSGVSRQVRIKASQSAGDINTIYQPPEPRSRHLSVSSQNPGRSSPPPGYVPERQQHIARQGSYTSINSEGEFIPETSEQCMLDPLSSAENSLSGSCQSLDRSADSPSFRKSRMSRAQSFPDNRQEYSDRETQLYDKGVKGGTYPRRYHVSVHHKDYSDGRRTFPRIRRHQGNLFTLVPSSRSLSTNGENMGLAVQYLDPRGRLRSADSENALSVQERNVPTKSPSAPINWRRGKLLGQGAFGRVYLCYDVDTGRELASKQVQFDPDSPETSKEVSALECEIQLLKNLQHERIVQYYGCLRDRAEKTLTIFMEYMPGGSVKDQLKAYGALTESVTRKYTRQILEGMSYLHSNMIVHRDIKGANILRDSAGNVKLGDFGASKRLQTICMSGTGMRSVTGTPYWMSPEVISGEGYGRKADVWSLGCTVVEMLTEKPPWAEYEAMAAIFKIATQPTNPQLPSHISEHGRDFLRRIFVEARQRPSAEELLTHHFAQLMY
MEKK2 mut-MEK5: MEK5 binding signal on mutant MEKK2 PB1, primary screen, biochemical, multiplex bead flow cytometry, Alexa488-MEK5; AID 1530, 2009; Alexa488-MEK5 binding to MEKK2 mutant; hit rate 0.35% among 290,000; percent response, % at 10 µM; in the data active = percent response above about 24%, passing the limit was not always enough
MEKK2wt PB1 HTS: modulators of MEK5 binding to wildtype MEKK2, primary screen, biochemical, multiplex bead flow cytometry, Alexa488-MEK5 | Alexa488-MEK5 binding to MEKK2 WT; actives lie on both sides | binding response (% of control), % at 10 µM | hit rate 1.1% among 290,000 | AID 1531, 2009; in the data active = binding response below about 67% or above about 130%
ANO1 activ: TMEM16A chloride channel activators or potentiators, primary screen, cell-based, HTS; Anoctamin-1 (Mus musculus), Q8BHY3; HEK293 TMEM16A/YFP-H148Q/I152L, iodide quench fluorescence; active compounds read low; B-score at 10 µM; hit rate 0.3% among 340,000;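 active = fluorescence-ratio B-score plate-corrected deviation score at least 3 library SD below zero, with starting fluorescence score within 5 deviations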;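 note: channel opened by trigger with iodide after compound preincubation; score built on the fluorescence ratio of max minus min over baseline; more negative score means more quench and so TMEM16A activation or potentiation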
ANO1 block: TMEM16A chloride channel inhibitors, primary screen, cell-based, HTS. Anoctamin-1 (Mus musculus), Q8BHY3. HEK293 TMEM16A/YFP iodide influx fluorescence, ionomycin. normalized B-score (activity score, 25-100; higher = stronger inhibition) at 10 µM. hit rate 1.2% among 310,000. AID 588511, 2011;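 active = ratio plate-corrected score three or more library SD toward inhibition, starting fluorescence score within five deviations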;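 note: score derived from kinetic fluorescence span divided by baseline fluorescence per well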
NTR1 ag: agonists of human NTR1, primary screen, imaging, U2OS cells, beta-arrestin-GFP, high content | Neurotensin receptor type 1 (Homo sapiens), P30989 | NTR1-U2OS beta-arrestin-GFP spot imaging, agonist mode | activation, % at 20 µM | hit rate 0.17% among 330,000;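 active = activation at or above 40% of the spot to cytoplasm intensity ratio, with at least 20 cells analyzed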;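 note: 0% = DMSO without peptide and 100% = 100 nM NTR1 peptide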
MEKK2wt confirm: modulators of MEK5 binding to wildtype MEKK2, confirmation, biochemical, single concentration, multiplex bead flow cytometry; shares compounds with MEKK3 PB1 HTS; Alexa488-MEK5 binding to MEKK2 WT; actives lie on both sides; binding response (% of control), % at 10 µM; hit rate 2.4% among 5,900; in the data active = binding response below about 16% or above about 210%; inactive = in between
MEKK2mut-MEK5: mutant MEKK2 PB1-MEK5 binding signal retest – biochemical, single concentration, multiplex bead flow cytometry, confirmation. shares compounds with MEKK3 PB1 HTS. Alexa488-MEK5 binding to MEKK2 mutant. percent response, % at 10 µM. hit rate 2% among 5,900; in the data active = percent response mostly above about 71%, no sharp cut-off; inactive = mostly below about 38%;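 note: higher means compound restores mutant binding toward wildtype level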
MEKK3 confirm: MEKK3 wild-type PB1 binding to MEK5, inhibitors, confirmation, biochemical, bead multiplex flow cytometry, single concentration, wildtype; shares compounds with MEKK3 PB1 HTS; Alexa488-MEK5 binding to MEKK3; active compounds read low; binding response (% of control), % at 10 µM; hit rate 1.8% among 5,900;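 active = binding response below 72% of control, or above a set upper limit, though filed actives all read lower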;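 note: 100% = DMSO only wells and 0% = binding blocked by excess unlabeled MEK5; lower values mean stronger disruption of MEK5 binding to MEKK3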
* marks the source's active call; other numbers are inactive results; i = inactive; nt = not tested or not shown; [ ] = remark or other dose. Most compounds without a hit are left out; they make up all but 3.4% or so of the library.

SMILES	MEKK3 PB1 HTS	MEKK2 mut-MEK5	MEKK2wt PB1 HTS	ANO1 activ	ANO1 block	NTR1 ag	MEKK2wt confirm	MEKK2mut-MEK5	MEKK3 confirm
CCOC(=O)/C=C/C(=O)OCC(=O)N1CCN(C(=O)c2ccco2)CC1	95	5	102	i	i	0	nt	nt	nt
CCN=C(NCC)SC1CC(=O)N(CCc2ccccc2)C1=O (stereo unspecified)	nt	nt	nt	i	i	0	nt	nt	nt
O=C(Cc1cccs1)Nc1nc2c(s1)CCCC2	51*[inhibitor]	-19	64	i	i	-2	100	-2	96
CCN1CCN(CC(O)COc2ccc(Cl)cc2)CC1 (stereo unspecified)	106	3	109	i	i	0	nt	nt	nt
O=C(N1CCCCC1)N1CCC(c2nc3ccccc3[nH]2)CC1	1.0*[inhibitor]	-3	2.0*[inhibitor]	i	i	2	105	8	106
O=C(NNC(=O)c1c(O)c2ccccc2[nH]c1=O)c1ccccc1Br	96	-14	94	i	i	-1	nt	nt	nt
Cc1nc(C)c(-c2ccc(SCC(=O)Nc3ccccc3)nn2)s1	106	10	112	i	i	1	nt	nt	nt
COc1ccc(S(=O)(=O)/N=C2/C=CC(=O)C(C)=C2C)cc1	99	-3	93	i	i	-1	nt	nt	nt
OCCNCc1cc(Br)ccc1OCc1ccc(F)cc1	103	1	106	i	i	1	nt	nt	nt
CC1CCN(Cc2ccc(-c3nnn(CC(=O)Nc4ccccc4Cl)n3)cc2)CC1	103	-3	108	i	i	0	nt	nt	nt
C/C(=N\NC(=O)CO/N=C(\C)c1cccs1)c1ccc(N)cc1	94	8	100	i	i	1	nt	nt	nt
CCN1CCC(C(N)=O)CC1	0.0*[inhibitor]	-35	0.0*[inhibitor]	i	i	0	100	5	105
COc1cc2c(cc1NC(=S)Nc1cccc(C(F)(F)F)c1)oc1ccccc12	102	19	153*	i	i	-1	126	-7	101
O=C(COC(=O)c1ccccc1)Nc1ccccc1Br	46*[inhibitor]	-16	54*[inhibitor]	i	i	0	41	-29	85
COCC1COS(=O)(=O)NC1(C)C (stereo unspecified)	99	-8	94	i	i	-1	nt	nt	nt
CC(C)N1CCC2(CC1)N=C(c1ccc3c(c1)OCO3)CC(c1cc(Cl)ccc1O)N2 (stereo unspecified)	111	26*	138*	i	i	35	122	8	107
CN(C)C(CNC(=O)c1ccc(S(=O)(=O)N(C)C)cc1)Cc1ccccc1 (stereo unspecified)	101	1	100	i	i	0	nt	nt	nt
Cc1cc(C2N=C(N)Nc3nc4ccccc4n32)c(C)n1-c1ccccc1Cl (stereo unspecified)	113	26*	138*	i	i	12	148	17	96
CCCCn1c(O)c(/C=C/C=C/C=Nc2ccccc2)sc1=S	21*[inhibitor]	-29	-5.0*	i	i	1	22	-27	35*
CC(C)CCOc1cccc(OCC(=O)O)c1	183*	1	96	i	nt	-2	107	4	105
C=CCNC(=O)C1CCC(=O)N1S(=O)(=O)c1ccc(C)cc1 (stereo unspecified)	100	0	104	i	i	2	nt	nt	nt
O=C(CN1C(=O)c2ccccc2C1=O)Nc1cccc2cccnc12	104	9	109	i	i	-2	nt	nt	nt
Nc1nnc(CSCc2ccc(Cl)cc2Cl)s1	130*	1	106	i	i	2	100	1	98
Cn1nnnc1SCc1nnc(-c2ccccc2Br)o1	97	9	98	i	i	0	nt	nt	nt
CCOc1ccccc1-n1nnnc1SC(C)C(=O)OC (stereo unspecified)	108	2	96	i	i	2	nt	nt	nt
SMILES	MEKK3 PB1 HTS	MEKK2 mut-MEK5	MEKK2wt PB1 HTS	ANO1 activ	ANO1 block	NTR1 ag	MEKK2wt confirm	MEKK2mut-MEK5	MEKK3 confirm
N=c1c2c(-c3ccccc3)c(-c3ccccc3)n(Cc3ccco3)c2ncn1Cc1ccco1	112	41*	152*	i	100*	42*	155	25	104
CC(NC(=O)C1CCCN1S(=O)(=O)c1ccc2c(c1)n(C)c(=O)c(=O)n2C)c1ccccc1 (stereo unspecified)	90	-7	90	i	i	1	nt	nt	nt
COc1ccccc1-n1c(SCC(N)=O)nc2sc3c(c2c1=O)CCC3	98	1	99	i	i	-1	nt	nt	nt
Cc1cc(C)cc(NC(=O)N2CCN(C/C=C/c3ccccc3)CC2)c1	76	-20	83	i	i	-2	nt	nt	nt
O=C1Cc2cc(CCN3CCN(c4nsc5ccccc45)CC3)c(Cl)cc2N1	106	10	117	nt	nt	nt	nt	nt	nt
COc1ccc(CCC(=O)Nc2cc(Cl)ccc2N2CCN(C)CC2)cc1	101	25*	117	nt	i	0	124	14	108
COc1ccc(CCNS(=O)(=O)CC23CCC(CC2=O)C3(C)C)cc1OC (stereo unspecified)	114	29*	118	i	i	1	101	0	103
CCOc1ccc(S(=O)(=O)c2c(C(=O)c3ccccc3)cnc3cc4c(cc23)OCCO4)cc1	100	3	99	i	i	0	nt	nt	nt
CCC[C@@H]1C[C@@H](C(=O)N[C@@H](C2O[C@H](SC)[C@H](O)[C@@H](O)[C@H]2O)[C@H](C)Cl)N(C)C1 (stereo partly specified)	50*[inhibitor]	1	54	nt	i	0	97	-6	101
CCN1CCN(c2cc(C)c3cc(NC(=O)c4ccc(C)c(C)c4)ccc3n2)CC1	109	22	160*	i	i	2	153	24	104
